Experimental findings from PubChem BioAssay (NCI) are described below.

Structures are written as SMILES. Compounds without any hit were thinned out: in the full panel of roughly 83,000, 20% have a hit.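 Note: values are percent growth. 100 is the growth of untreated cells, values between 100 and 0 indicate rising inhibition; between -100 and 0 indicates cell death.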 Values without a mark were called inactive. Calls of active or inactive are those of the source. How the source made its calls: active means growth percent below 10; inactive means the rest.

Among the test systems are HCT-15 colon; HT29 colon; SNB-75 CNS; SNB-19 CNS; U251 CNS; PC-3 prostate; SK-MEL-5 melanoma; UACC-62 melanoma; LOX IMVI melanoma; SK-MEL-28 melanoma.
Test in all cases: NCI-60 one-dose screen, 48 h (100 = growth as untreated, 0 = no growth, -100 = all killed)
What all share (details): 10 µM unless noted

Turning to `O=C(Nc1ccccc1)C(CCCCN1C(=O)c2ccccc2C1=O)N1C(=O)c2ccccc2C1=O` (stereo not given), the growth in the test with HCT-15 colon was 102%; with HT29 colon, 107%; with SNB-75 CNS, 88.5%; in the test with SNB-19 CNS, 101%; with U251 CNS it was 102%; with PC-3 prostate it was 98.5%. Also, the growth in the test on SK-MEL-5 melanoma is 101%; in the test with UACC-62 melanoma, 98.9%; in the test on LOX IMVI melanoma it was 101%; with SK-MEL-28 melanoma, 107%.

Take `COc1cc2c(cc1I)-c1c(cc(OC)c(OC)c1OC)CC[C@@H]2NC(C)=O`: the growth is 9.35% (active) in the test on HCT-15 colon; 4.21% (active) in the test on HT29 colon; 27.7% in the test on SNB-75 CNS; 28% in the test with SNB-19 CNS; 17.3% in the test on U251 CNS; 27.2% with PC-3 prostate. The growth was 2.44% (active) in the test with SK-MEL-5 melanoma, 16.4% in the test with UACC-62 melanoma, 33.8% with LOX IMVI melanoma and 41.6% in the test with SK-MEL-28 melanoma.

Turning to `OC(c1cc(-c2ccc(C(F)(F)F)cc2)nc(-c2ccc(C(F)(F)F)cc2)c1)C1CCCCN1` (stereo not given), the growth in the test on HCT-15 colon was -71% (active); in the test on HT29 colon it was -81.7% (active); in the test on SNB-75 CNS, -82.9% (active); in the test on SNB-19 CNS it was -66.2% (active); in the test with U251 CNS, -85% (active); with PC-3 prostate, -86.1% (active). For the same molecule, the growth was -78.2% (active) with SK-MEL-5 melanoma, -84.3% (active) in the test with UACC-62 melanoma, -65.8% (active) in the test on LOX IMVI melanoma and -88.5% (active) with SK-MEL-28 melanoma.

Take `COc1ccc2[nH]cc(C(c3ccc(Cl)cc3)N3CCCC3)c2c1` (stereo not given): the growth in the test on HCT-15 colon is 89.7%; in the test on HT29 colon, 102%; with SNB-75 CNS, 90%; with SNB-19 CNS it was 105%; in the test on U251 CNS, 92%; in the test on PC-3 prostate, 74.8%. The growth was 88.5% in the test with SK-MEL-5 melanoma, 92.5% with UACC-62 melanoma, 90.7% in the test with LOX IMVI melanoma and 111% with SK-MEL-28 melanoma.

In the case of `N#Cc1c(N)c(C(=O)c2ccc3c(c2)OCCO3)n2c1CCCC2`, the growth in the test on HCT-15 colon was 20.9%; in the test with HT29 colon, 5.44% (active); in the test on SNB-75 CNS, -1.33% (active); with SNB-19 CNS, 53.7%; with U251 CNS, 15.4%; in the test on PC-3 prostate, 23%. Besides, the growth in the test on SK-MEL-5 melanoma is 22.8%; with UACC-62 melanoma, 38%; in the test with LOX IMVI melanoma it was 32.2%; with SK-MEL-28 melanoma, 44%.

For the molecule `c1ccc2c(c1)cnc1ccccc12`, the growth in the test on HCT-15 colon was 98.4%; with HT29 colon it was 94.6%; in the test with SNB-75 CNS it was 93.6%; with SNB-19 CNS it was 99.2%; in the test with U251 CNS, 109%; in the test on PC-3 prostate, 102%. Also, the growth is 98.5% with SK-MEL-5 melanoma, 98.9% with UACC-62 melanoma, 104% in the test on LOX IMVI melanoma and 118% in the test on SK-MEL-28 melanoma.

`COC(=O)C(CCC(=O)CCl)N1C(=O)c2ccccc2C1=O` (stereo not given): the growth in the test with HCT-15 colon was 48.1%; in the test with HT29 colon, 34.3%; with SNB-75 CNS, 91.5%; with SNB-19 CNS, 99.9%; in the test on U251 CNS, 47.1%; in the test with PC-3 prostate it was 60.3%. For the same molecule, the growth in the test with SK-MEL-5 melanoma is 71.3%; in the test on UACC-62 melanoma, 64.8%; in the test on LOX IMVI melanoma, -44.1% (active); in the test with SK-MEL-28 melanoma, 87%.

With `C#CC[C@@H]1C[C@]2(C)[C@H]3CC=C4[C@H]5CC(C)(C)CC[C@]5(C(=O)NCCCCN)CC[C@@]4(C)[C@]3(C)CC[C@H]2C(C)(C)[C@H]1OC(C)=O`, the growth in the test with HCT-15 colon is 8.51% (active); with HT29 colon it was 5.83% (active); in the test on SNB-75 CNS, -79.9% (active); with SNB-19 CNS, 6.48% (active); in the test with U251 CNS it was -77.9% (active); with PC-3 prostate it was 27%. Besides, the growth with SK-MEL-5 melanoma was 93.9%; in the test with UACC-62 melanoma, 106%; with LOX IMVI melanoma, -70.2% (active); in the test on SK-MEL-28 melanoma, 102%.

Consider `CCCCC(CCc1ccccn1)C(=O)c1ccccc1` (stereo not given), for which the growth with HCT-15 colon was 107%; in the test with HT29 colon it was 109%; in the test on SNB-75 CNS, 89.8%; with SNB-19 CNS, 110%; in the test with U251 CNS, 114%; with PC-3 prostate, 98.2%. The growth in the test on SK-MEL-5 melanoma was 103%; in the test on UACC-62 melanoma, 107%; with LOX IMVI melanoma it was 96.5%; in the test on SK-MEL-28 melanoma, 108%.

With `CC(C)=CCC[C@H](C)c1ccc(C)c2c1OCN(CCO)C2`, the growth was 105% with HCT-15 colon; 68.7% in the test on HT29 colon; 58.7% in the test on SNB-75 CNS; 57.9% in the test on SNB-19 CNS; 85.1% in the test with U251 CNS; 76.9% with PC-3 prostate. The growth in the test with SK-MEL-5 melanoma is 81.2%; in the test on UACC-62 melanoma, 96.1%; in the test with LOX IMVI melanoma it was 100%; in the test on SK-MEL-28 melanoma it was 111%.

Consider `COc1cccc(NC(=O)c2c(-c3ccccc3)c(-c3ccccc3)n[nH]c2=O)c1`, for which the growth with HCT-15 colon is 97.6%; in the test on HT29 colon it was 101%; with SNB-75 CNS, 77.9%; with SNB-19 CNS it was 93.4%; in the test with U251 CNS it was 101%; in the test with PC-3 prostate it was 94.6%. The growth in the test with SK-MEL-5 melanoma is 99.4%; in the test with UACC-62 melanoma, 92.9%; in the test with LOX IMVI melanoma, 96.3%; in the test with SK-MEL-28 melanoma, 102%.

Take `Cc1cc(NC(=O)c2ccc(N)cc2)ccc1N=Nc1ccc2cc(S(=O)(=O)O)cc(S(=O)(=O)O)c2c1`: the growth is 104% with HCT-15 colon; 99% with HT29 colon; 101% in the test on SNB-75 CNS; 129% in the test with SNB-19 CNS; 92.9% with U251 CNS; 85.6% in the test on PC-3 prostate. The growth in the test on SK-MEL-5 melanoma was 111%; in the test on UACC-62 melanoma, 114%; in the test with LOX IMVI melanoma, 99%; in the test on SK-MEL-28 melanoma it was 117%.

With `O=[N+]([O-])c1ccccc1CN1CCCCC1`, the growth is 107% in the test with HCT-15 colon; 113% in the test on HT29 colon; 87.8% with SNB-75 CNS; 106% with SNB-19 CNS; 110% in the test on U251 CNS; 91.6% with PC-3 prostate. For the same molecule, the growth with SK-MEL-5 melanoma is 105%; in the test on UACC-62 melanoma, 103%; with LOX IMVI melanoma it was 96.6%; in the test on SK-MEL-28 melanoma it was 117%.

As for `CCCc1n(Cc2ccc3ccccc3c2)c2ccccc2[n+]1Cc1ccc2ccccc2c1`, the growth in the test with HCT-15 colon is 4.29% (active); in the test on HT29 colon it was -72.2% (active); with SNB-75 CNS, -18.2% (active); with SNB-19 CNS it was -76% (active); in the test on U251 CNS, -92.6% (active); with PC-3 prostate, -22.8% (active). The growth in the test with SK-MEL-5 melanoma is -97.3% (active); in the test on UACC-62 melanoma, -89.2% (active); with LOX IMVI melanoma, -90.5% (active); in the test on SK-MEL-28 melanoma it was -53.6% (active).
